Experimental findings from the supplement of paper PMC6555819 are described below.

This assay relates to PPARg:RXRa 30nM:10nM, anti-RXR (NR concentration 30 nM, RXRa partner concentration 10 nM). As to the kind of experiment: PBM binding z-score (relative to random genomic background probes); higher = stronger binding; sequences stand for … in GC…GCGATTGACAGCGTAGAATGAAGG
The gist of the method: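 Random background probes are the reference for binding z-scores. These scores derive from regression-normalized fluorescence on custom Agilent 4×180K protein-binding microarrays incubated 1 h with ligand-free nuclear receptor dimers. Binding was detected with antibodies against each partner (one per run).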
CCTAGTGGGTCAGGAGGTCACACACCGGATATGA: the PBM binding z-score is 4.29.

Regarding CCTACTGGGCAAAAAAGGTCATTGATGCCGATAA, the PBM binding z-score was determined as 0.775.

Turning to TCTAGTTCGTCACGGAGGTCACACACGACGGGTA, the PBM binding z-score was determined as 3.62.

Sequence CCTAGTTGGTCAAGGTCACGCACGCTATAGGTAC registered a PBM binding z-score of 1.96.

In the case of ATATGTAGGTTAGCGGGGGTCATTCAGACTAGGC, the PBM binding z-score turned out to be 4.14.

Turning to CCTAGATGGTCAGGAGGTCACACACCGGATATGA, the PBM binding z-score came to 1.24.

In turn, CCTAGTTGGTCAGGAAGTCACACACCGGATATGA displayed a PBM binding z-score of 0.308.

The sequence CGTCAAAGTTAAAGGTAACGTAACAGAAAGCAGC showed a PBM binding z-score of 0.527.

The sequence CCTACTGGGCCATTCAGAGGTCACTGATCATATG gave a PBM binding z-score of 0.819.

TAGCCTCGGTCATTCAGGGGCCAGTATAGAAAGC came in with a PBM binding z-score of -0.569.

On to CAAACTAGGCCAAGGTCAAAGTCGGTTTGTGCCA, for which the PBM binding z-score amounted to 3.89.

For ATCGAAAGGTCGAGTTGAGTATAGAGAAAGGGAA, the PBM binding z-score amounted to 0.961.

In turn, CGTCAAAGTTCAAGGTAAAGTAACAGAAAGCAGC gave a PBM binding z-score of 2.5.

CTATGTAGGTGAAGGGGGTCATTCAGTTTGAAAG showed a PBM binding z-score of 7.28.

Take TCTAGTTGGTCACGGGGGTCACACACGACGGGTA: the PBM binding z-score is 4.82.

CCTTACGGGTCACTTACAGGTTATAGCATTTGGA: the PBM binding z-score came to 1.27.

In the case of CCTACTGGGCCATTCAGAGGTCATCGATCATATG, the PBM binding z-score worked out at 1.49.

In turn, CAAAATAGGTCAAGAGGTCAAAGTCCGCTTCCCG had a PBM binding z-score of 6.55.

On to TAGCCTAGGTCATGCGGGTCAGTATAGTGTCGGC, for which the PBM binding z-score was determined as 0.354.

Turning to GCTTACGGGTCAAAGGTTAAAGCATGAATAGAAT, the PBM binding z-score was determined as 9.12.

CGTCCAAGGTCAAAGGTCAGCGAAGAGATGACGG came in with a PBM binding z-score of 8.19.

ATCGAAAGGTCGACGAGGTGAGAATACACCGTTT came in with a PBM binding z-score of 1.25.

Sequence CGTCCAAGGGCAATGCTAGGTCAGTGAAAGCATT had a PBM binding z-score of -0.775.

For GCTTACGGGTCAAAAGTTATAGCATGAATAGAAT, the PBM binding z-score amounted to 4.03.

In turn, CCTACTGGGCCACGAAAGGTGATTGATTCAGTGA registered a PBM binding z-score of 0.232.

Sequence CTATGTAGGTTAAGGGGGTCATTGAGTTTGAAAG gave a PBM binding z-score of 5.98.

As to ATCGAAAGGTCGTGAGGTGAGTTTACAGAAAGGC, the PBM binding z-score turned out to be 1.98.

The sequence TCTACTTGGTCACGGAGGTCACACACGACGGGTA showed a PBM binding z-score of 3.72.

For the sequence TCGAGTAGGTTACGGGGGCGTTCAGGGATGAAGA, the PBM binding z-score was 2.93.

For the sequence TATACAGGATCAAAGGCCAGAGTACGAATGTCGA, the PBM binding z-score was 1.85.

As for CCTAGTTGGTCAAGGTCCCACACGCTATAGGTAC, the PBM binding z-score is -0.0168.

CCCAGTAGGTTACGAGGGGGCATTCAGTGCGAAT showed a PBM binding z-score of 1.62.

Sequence AGAATGGGGTTATTAAGATCAGGGAATTGCGGTC displayed a PBM binding z-score of 1.26.

Turning to ATCGAAAGGTCGTGAAGTGAGTATACAGAAAGGC, the PBM binding z-score is 1.42.

The sequence GCTGCTAGGTCAGGTTGGTCAGCTAACGGGTACG returned a PBM binding z-score of -0.261.

As to CCTTACGGGTCACTGACAGCTTATAGCATTTGGA, the PBM binding z-score came out at 1.74.

In turn, AGAATGAGGTTAGCAAAGATCAGGGAAACGCTTG yielded a PBM binding z-score of 0.0816.

With CCTAGTTGGTCAGGGGGTCACACACCGGATATGA, the PBM binding z-score was 2.89.

In the case of AGTCGGAGGACAAAGGTCAGAGCTACGCCAGTGA, the PBM binding z-score is 5.94.
